Only some compounds are listed: those with a hit (about 1.9% of all), similar ones and a draw of the others.
USP2a inh: USP2a (human) protease inhibition. O75604. USP2 core, Ub-CHOP2 coupled fluorogenic reporter, 485/531. Potency, µM (top dose mostly 38.3 µM), for inactives: at the highest dose activity change, negative = inhibition, actives largely listed as inhibitors. 330,000 tested, 0.01% active;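 further: potency means the concentration at half of the fitted maximal effect; plate controls were DMSO wells for no effect and full inhibition by NEM control for full effect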
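USP2 core (10nM final) preincubated 30min RT with compound in 20mM Tris-HCl pH 8.0, 2mM CaCl2, 2mM beta-mercaptoethanol, 0.05% CHAPS; 25nM Ub-CHOP2 plus 25nM reporter substrate added, fluorescence (Ex485/Em531) read after 60min.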
IL-2 act: activates IL-2 in a cell-based reporter assay; 360,000 tested, 0.065% active; IL-2 activation reporter assay, cell-based qHTS; stimulated with anti-CD3/CD4/CD28 beads; in transgenic mouse T cells; activation, % (series mostly up to about 46 µM); AID 652025; in the data active means activation above about 50%; inconclusive means mostly about 30% to 49%; further: 0% is about no effect
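Using fluorescent plate cytometry, EGFP and DsRed are detected in transgenic mouse T cells stimulated 18 h at 37 degrees C with antibody-coated beads after 60 min compound pretreatment.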
a7 integrin act: activators of alpha7 integrin expression for muscular dystrophy | Potency, µM (highest dose often 38.3 µM), for inactives: top-dose activation, most hits filed as activators | 350,000 tested, 0.064% active | alpha7betagal myoblasts, beta-gal FDG fluorescence, 48 h | AID 624291;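 further: potency means the concentration at half of the fitted maximal effect; 100% = response of the positive control SU9516; nearly all actives have a fitted effect of over 60% in size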
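alpha7betagal+/- myoblasts (passage 13, 250/well) treated 48 h at 37C with compounds at 1:260 dilution of DMSO stock. Lysed, then beta-galactosidase activity read as FDG fluorescence (ex 480/em 540) after 30 min, with pre-read for autofluorescence.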
ClpP mod: qHTS Assay for Activators of ClpP | purified B. subtilis ClpP, FRET peptide cleavage, 20 min | Potency, µM (top dose mostly 57.5 µM), for the others: top-dose activity change, negative = active | 340,000 tested, 1.9% active | AID 651965, 2013; active means well fitted falling curve with a large enough effect; inconclusive means small, poorly fitted or top-dose-only effect; inactive means no such curve, though single readings can be large or run the other way; further: potency means the concentration at half of the fitted maximal effect; the source files actives as falling curves though it sought activators and does not explain the sign; nearly all actives have a fitted effect of over 65% in size
Target sequence (P80244 whole entry, looked up): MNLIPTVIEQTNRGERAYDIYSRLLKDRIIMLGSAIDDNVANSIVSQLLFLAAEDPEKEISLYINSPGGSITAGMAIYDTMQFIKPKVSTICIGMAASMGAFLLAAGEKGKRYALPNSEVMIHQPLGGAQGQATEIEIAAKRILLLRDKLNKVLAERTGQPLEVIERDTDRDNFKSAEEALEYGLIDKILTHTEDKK
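Purified B. subtilis ClpP, 10 microg/mL final in Tris/HCl pH8 with KCl, BSA, glycerol and Tween-20, cleaved an Abz/nitrotyrosine-quenched decapeptide. Fluorescence (ex 320, em 430) was read at 0 and 20 min at room temperature. Delta was normalized to 5.8 microM ADEP and DMSO/no-enzyme controls.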
Pin1 inhibitor: blocks the human prolyl isomerase Pin1 | AID 504891 | 390,000 tested, 0.009% active | Pin1 FP peptide displacement, HiFluor488, 10 min | Potency, µM (doses to about 115 µM), for the others: at the highest dose activity, negative = inhibition, most hits filed as inhibitors; active means well fitted inhibition curve with a large enough effect in the polarisation, with a control signal flat, not every such curve was filed as active; inconclusive means small, poorly fitted or top-dose-only effect, or effect the other way, or a change in a side signal; inactive means no such curve, though single readings can be large or run the other way; the % refers to the polarisation; further: potency means the concentration at half of the fitted maximal effect; on the % scale 0 is the no-effect control and ±100 the full control effect
Target sequence (Q13526 whole entry, looked up): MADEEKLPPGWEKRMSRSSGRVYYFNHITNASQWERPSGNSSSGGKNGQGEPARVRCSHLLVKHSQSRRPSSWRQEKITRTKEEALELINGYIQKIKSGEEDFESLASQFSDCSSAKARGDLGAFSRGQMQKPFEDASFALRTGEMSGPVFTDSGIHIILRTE
PKM2 activator: activators of human pyruvate kinase M2. P14618. purified PKM2, Kinase-Glo ATP luminescence, activation; response scale: 0% is enzyme alone, no compound. Potency, µM (titrated, usually from 57.5 µM), for inactives: at the top dose activation, most hits filed as activators. 260,000 tested, 0.34% active. AID 1631; further: potency means the concentration at half of the fitted maximal effect; on the % scale 0 is the no-effect control and ±100 the full control effect; nearly all actives have a fitted effect of over 55% in size
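Kinase-Glo luminescence reports ATP generated from ADP (0.1 mM) and PEP (0.5 mM) by purified hPK-M2 after 1 h at room temperature, pH 7.2 imidazole buffer; intermediate enzyme activity allows detecting inhibitors and activators.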
* hit, by the source's call; [ ] = remark or other dose. Unless noted, the call rests on the fitted dose curve; in most records, active means well fitted curve in the direction sought with a large enough effect; inconclusive means small, poorly fitted or top-dose-only effect, or another doubt; inactive means no such curve, though single readings can be large; an effect the other way counts as inactive or inconclusive.

Screening O=C(NCCNC(=O)c1ccc(Br)o1)c1cccnc1 returned USP2a inh 2%, IL-2 act 0, a7 integrin act 32%, ClpP mod 25µM*, Pin1 inhibitor -5% and PKM2 activator 1%.
`CCOc1ccc(NC(=S)N2CCc3cc(OC)c(OC)cc3C2COc2ccc3c(C)cc(=O)oc3c2)cc1` (stereo not given) gave USP2a inh 2%, IL-2 act -2, a7 integrin act -5%, ClpP mod 8.9µM*, Pin1 inhibitor 10% and PKM2 activator 0%.
Screening Cc1ccc2c(c1)ncc[n+]2CC(=O)c1ccc(Cl)cc1Cl returned ClpP mod -8%.
Cc1ccc2nc(-c3ccc(SCC(=O)Nc4nnc(C)s4)nc3)[nH]c2c1 was read as USP2a inh 0%, IL-2 act -6, a7 integrin act -45%, ClpP mod -1%, Pin1 inhibitor 20% and PKM2 activator 0%.
Screening CCN(Cc1ccncc1)S(=O)(=O)c1ccc(C(C)=O)cc1 returned USP2a inh 1%, IL-2 act -2, a7 integrin act -26%[7.66 µM], ClpP mod -4%, Pin1 inhibitor -5% and PKM2 activator 22µM*.
`COc1ccc(OC)c(NC(=O)CNC(=O)c2cccs2)c1` gave USP2a inh 0%, IL-2 act -2, a7 integrin act 4%[7.66 µM], ClpP mod 1%, Pin1 inhibitor 11% and PKM2 activator 4%.
Screening Cn1c(=O)c(-c2ccccc2)nc2ccccc21 returned USP2a inh 2%, IL-2 act -1, a7 integrin act 19%, ClpP mod 25µM*, Pin1 inhibitor -4% and PKM2 activator 4%.
For CCC1(C)Cc2c(c(=O)n(-c3ccccc3)c3ncnc(N)c23)CO1 (stereo not given) the results were USP2a inh -6%, IL-2 act 0, a7 integrin act -5%, ClpP mod 16µM*, Pin1 inhibitor -2% and PKM2 activator 3%.
`CC(=O)c1cc(CC=C(C)C)c(O)cc1O` gave USP2a inh 1%, IL-2 act 4, a7 integrin act 1%, ClpP mod 2%, Pin1 inhibitor 1% and PKM2 activator -6%.
For CCCCCCn1c(=O)c(Cc2ccccc2)c(O)c2ccccc21 the results were USP2a inh 3%, IL-2 act -1, a7 integrin act 28%, Pin1 inhibitor -5% and PKM2 activator -3%.
`CC1=C(C(=O)OC2CCCCC2)C(c2ccccc2)NC(=O)N1` (stereo not given) gave USP2a inh -1%, IL-2 act 1, a7 integrin act -2%, ClpP mod 2.8µM*, Pin1 inhibitor -9% and PKM2 activator 0%[11.5 µM].
Screening Cc1ccc(N=c2oc3cc(O)ccc3cc2C(N)=O)cc1 returned USP2a inh -1%, IL-2 act 0, a7 integrin act 34%, ClpP mod 25µM*, Pin1 inhibitor inconclusive and PKM2 activator inconclusive.
COc1cc(Cl)c(C)cc1NC(=O)CCc1c(C)nc2c3cccnc3nn2c1C was read as ClpP mod 25µM* and Pin1 inhibitor 1%.
Screening CCc1cc(C(=O)/C=C/c2cc3c(cc2C)OCCO3)c(O)cc1O returned ClpP mod -1%.
COCCN1CCn2c(nc3cc(NC(=O)NC4CCCCC4)ccc32)C1 was read as USP2a inh 3%, IL-2 act -2, a7 integrin act 9%, ClpP mod inconclusive, Pin1 inhibitor 1% and PKM2 activator 3%.
For O=S(=O)(c1ccc2c(c1)OCCO2)N1CCN(S(=O)(=O)c2ccc3nc(Cl)c(Cl)nc3c2)CC1 the results were Pin1 inhibitor 0%.
`O=C(NCc1cccs1)Nc1ccc(Cl)cc1` gave USP2a inh 2%, IL-2 act -2, a7 integrin act -8%, ClpP mod 20µM*, Pin1 inhibitor -1% and PKM2 activator 11%.
O=C1c2ccccc2C(=O)N1c1cccc(N2C(=O)c3ccccc3C2=O)n1 was read as ClpP mod 0% and Pin1 inhibitor -3%.
COC(=O)c1nc(Nc2cc(F)cc(F)c2)nc(NC2CCCC2)n1 was read as Pin1 inhibitor 9%.
`CCOC(=O)c1cnn(-c2nc(-c3cccc(F)c3)cs2)c1C(F)(F)F` gave USP2a inh 4%, IL-2 act 2, a7 integrin act 13%, ClpP mod 28µM*, Pin1 inhibitor -6% and PKM2 activator -2%.
Screening Cc1ccc(NC(=O)CN2CCc3ccccc3C2)cc1S(=O)(=O)N(C)C returned USP2a inh 2%, IL-2 act 0, a7 integrin act 5%, Pin1 inhibitor 4% and PKM2 activator 1%.
`CCOC(=O)C1CCN(c2nc3c(S(=O)(=O)c4ccc(Br)cc4)nnn3c3ccsc23)CC1` gave ClpP mod 14µM* and Pin1 inhibitor 13%.
COc1ccccc1NC(=O)CSC1=Nc2ccccc2C2=NC(CC(=O)NCc3ccccc3)C(=O)N12 (stereo not given) was read as ClpP mod -3% and Pin1 inhibitor 6%.
Screening Cc1c(-c2nc3ccccc3[nH]2)cnn1C returned USP2a inh 4%, IL-2 act 0, a7 integrin act 2%, ClpP mod -2% and Pin1 inhibitor inconclusive.
For CCOC(=O)c1cccc(NC(=O)c2cc3sccc3n2C)c1 the results were USP2a inh 2%, IL-2 act -3, a7 integrin act -39%, ClpP mod -8%, Pin1 inhibitor 5% and PKM2 activator -6%.
Screening O=C(O)c1ccccc1C1=Nc2ccc(O)cc2Oc2cc(O)ccc21 returned USP2a inh inconclusive, IL-2 act 3, a7 integrin act 3%, ClpP mod 14µM* and PKM2 activator 0%.
Cc1cccc(C(=O)Nc2ccc(NC(=O)Cc3ccc(Cl)cc3)cc2)c1 was read as USP2a inh -1%, IL-2 act 0, a7 integrin act -11%, ClpP mod 32µM*, Pin1 inhibitor 5% and PKM2 activator -2%.
For CC(O)(c1ccccc1)[N+]1(CC(=O)c2ccccc2)C=CC=C1 (stereo not given) the results were ClpP mod -3%.
